# Assay results published in PubChem BioAssay (NCI).
# The panel holds about 83,000 compounds, 20% with a hit somewhere; the sample as a whole holds those more often.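 Treatment: one concentration, 48 hours, 96-well format. Scoring: percent growth, with anything below 10 considered active.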 Calls of active or inactive are those of the source.
# Test system: HL-60(TB) leukemia
# Experiment: NCI-60 one-dose screen, 48 h (100 = growth as untreated, 0 = no growth, -100 = all killed)
# Details: 10 µM unless noted
row,SMILES,growth
1,COc1cc(-c2nc3ccc(C)cc3[nH]2)ccc1OCc1nnc(-c2ccc(CC(C)C)cc2)o1,110% (inactive)
2,CC(C)C(=O)OCCOc1ccc(C(C)(C)C)cc1,107% (inactive)
3,CC[C@]1(O)C[C@@H]2CN(CCc3c([nH]c4ccccc34)[C@@](C(=O)OC)(c3cc4c(cc3OC)N(C)[C@H]3[C@@](O)(C(=O)OC)[C@H](OC(=O)CCCBr)[C@]5(CC)C=CCN6CC[C@]43[C@@H]65)C2)C1,-21.2% (active)
4,COc1cc(/C(C#N)=C/c2ccc3c(c2OC)OCO3)cc2c1OCO2,26.9% (inactive)
5,COc1ccc(-n2nc(C(=O)NCC(=O)Nc3nc4cc(OC)ccc4s3)c3ccccc3c2=O)cc1,61.7% (inactive)
6,CN(C)c1ccc(N)c2ccccc12,43.5% (inactive)
7,C/C(=C(\c1ccc(OCCCN(C)C)cc1)c1ccc(OC(=O)Cc2ccccc2)cc1)c1ccc(Cl)cc1,78% (inactive)
8,Cc1c2c[n+](C(C)C)ccc2c(C)c2c1[nH]c1ccccc12,14.4% (inactive)
9,COc1ccc2c(O)c(/C=C3\N=Nc4ccccc43)oc2c1C[C@H]1CCNC[C@H]1F,14.4% (inactive)
10,O=C(Nc1nc(-c2ccc(Cl)cc2)nc2c1sc(=S)n2-c1ccccc1)C(F)(F)F,69.2% (inactive)
11,O=C1C[C@H](c2ccccc2)[C@H](c2ccccc2)C1,88.1% (inactive)
12,Cn1cc(-c2nc3c(F)cc4[nH]ncc4c3c3c2CCCC3)c(C(F)F)n1,10.8% (inactive)
13,O=[N+]([O-])c1cc(C(F)(F)F)ccc1Sc1ccc(C(F)(F)F)cc1[N+](=O)[O-],8.05% (active)
14,Cc1cc(C(C)(C)C)cc(C)c1CC1=NCCN1,102% (inactive)
15,O=c1c2ccccc2n(CC(O)CN2CCCC2)c2c(Br)cccc12 (centres undefined),82.3% (inactive)
16,COc1cc([C@@H]2c3cc4c(cc3C(O[C@@H]3O[C@@H]5CO[C@@H](c6cccs6)OC5[C@H](O)[C@H]3O)C3COC(=O)[C@@H]32)OCO4)cc(OC)c1O (some centres undefined),-21.7% (active)
17,CCCCc1nc(Cl)c(C2CC(c3ccc(Cl)cc3)=NN2c2cc(Cl)cc(Cl)c2)[nH]1 (centres undefined),35.4% (inactive)
18,CCC(C)(c1cc(C(C)(C)C)c(O)c(C(C)(C)C)c1)c1cc(C(C)(C)C)c(O)c(C(C)(C)C)c1,99.3% (inactive)
19,COc1ccc(Cn2cc3c(c2-c2ccccc2)CCc2cnoc2-3)cc1OC,7.72% (active)
20,O=C1CCC(=O)N1Cc1ccccc1,102% (inactive)

row,SMILES,growth
1,O=[N+]([O-])c1ccc(N=Nc2c(O)c(N=Nc3cc([N+](=O)[O-])cc([N+](=O)[O-])c3O)cc(N=Nc3cc(S(=O)(=O)O)cc4cc(S(=O)(=O)O)cc(O)c34)c2O)cc1,87.2% (inactive)
2,CCCCCCCCCCCCCCCCOc1ccc(C)cc1,134% (inactive)
3,CCSc1nc2ccccc2o1,97.5% (inactive)
4,CC12CC(C#N)CCC1O2 (centres undefined),101% (inactive)
5,CCCCCCCCSC1=CC(=O)C(OC)=C(OC)C1=O,-10.5% (active)
6,CC1=NN(c2ccc(Cl)cc2)CC1(C)N=O (centres undefined),38.5% (inactive)
7,NC(=O)NCC1CCCCC1,91.3% (inactive)
8,Nc1nc(N=Nc2ccc(O)cc2)cc(=O)[nH]1,95.6% (inactive)
9,Nc1ncnc2c1ncn2C1OC(CO)C2OC21 (centres undefined),114% (inactive)
10,CCCNC(=O)Oc1ccc(/C(=C(/C)Cc2ccc(OC)cc2)c2ccc(OCCN3CCCC3)cc2)cc1,51.9% (inactive)
11,CC(=O)c1ccc(C)c(N)c1,94.8% (inactive)
12,CC(=O)NC(CCc1ccc(Cl)c(Cl)c1)c1cccc(O)c(=O)c1 (centres undefined),-16.5% (active)
13,CCN(CC)c1ccc(/C=N/NC(=O)CSc2nc3ccccc3c(=O)n2Cc2ccc(S(N)(=O)=O)cc2)c(O)c1,-19.7% (active)
14,COc1ccc(-c2nn(C(=O)NCCN(C)C)cc2-c2ccncc2)cc1Cl,10.2% (inactive)
15,S=c1cc(S)c2cc(Br)ccc2[nH]1,101% (inactive)
16,CC(=O)[C@@H]1CC[C@]2(CO)CC[C@]3(C)[C@H](CC[C@@H]4[C@@]5(C)CCCNC(C)(C)[C@@H]5CC[C@]43C)[C@@H]12,136% (inactive)
17,O=C(Nc1ccc(-c2ccc3c(c2)NC(=O)/C3=C\c2ccc[nH]2)cc1)NC1CC1,98.3% (inactive)
18,CC[C@H](C)[C@H](NC(=O)[C@H](CCCCN)NC(=O)[C@H](CCCCN)NC(=O)[C@@H](NC(=O)[C@@H](NC(=O)[C@@H](N)Cc1cnc[nH]1)[C@@H](C)CC)[C@@H](C)CC)C(=O)N[C@@H](CCCNC(=N)N)C(=O)N[C@H](C(=O)N[C@@H](Cc1c[nH]c2ccccc12)C(=O)N[C@@H](Cc1ccc(O)cc1)C(=O)N[C@@H](CCCNC(=N)N)C(=O)N[C@@H](CCCCN)C(=O)N[C@@H](C)C(=O)N[C@@H](Cc1c[nH]c2ccccc12)C(=O)N[C@@H](Cc1cnc[nH]1)C(=O)N[C@H](C(=O)N[C@@H](CC(C)C)C(=O)NCC(=O)N[C@@H](CCCCN)C(=O)N[C@H](C(N)=O)C(C)C)C(C)C)[C@@H](C)O,89.5% (inactive)
19,O=C(Nc1cccc(C(F)(F)F)c1)Nc1ccc(OCc2nnc(-c3ccccc3)o2)c(F)c1,-4.69% (active)
